# Measured values published in PubChem BioAssay (EPA / NIEHS).
# More than one record can exist for a structure, and the calls need not agree. Active and inactive are the calls of the source. How the source made its calls: active means hit-call score of the fitted dose curve at least 0.9, where 1 is the maximum; inactive means score below 0.9.
# Legend:
# [1] = CEETOX_H295R_DOC: CeeTox H295R High-throughput Steroidogenesis Assay for DOC (AID 2283439); conditions: actives raise or lower the signal
# Method in brief: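 Readout: 11-deoxycorticosterone in culture medium by reverse-phase C18 HPLC with ESI+ tandem MS after MTBE extraction. Cells: H295R, forskolin-primed (10 uM, 48 h), chemical-treated 48 h; DMSO 0.1% final. Activity fitted bidirectionally versus DMSO.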
# [2] = read-out: Tumor necrosis factor receptor superfamily member 6 (Homo sapiens) (UniProt P25445); assay: LTEA_HepaRG_FAS: Life Technologies and Expression Analysis (LTEA) Assay for Fas cell surface death receptor (FAS) using HepaRG (AID 2283447); conditions: mRNA level, 48 h; actives raise or lower the signal
# Method in brief: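 FAS transcript level was measured by TaqMan qRT-PCR against three housekeeping genes after 48 h chemical exposure. Cells were HepaRG, 0.5% DMSO vehicle, with a top concentration of 100 uM and half-log dilutions over eight points, in duplicate.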
# [3] = read-out: Cyclin D2 (CCND2), CCND2 (gene 894); assay: LTEA_HepaRG_CCND2: Life Technologies and Expression Analysis (LTEA) Assay for Cyclin D2 (CCND2) using HepaRG (AID 2283449); conditions: mRNA level, 48 h; actives raise or lower the signal
# Method in brief: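 Read-out is CCND2 mRNA level measured by qRT-PCR in human HepaRG liver cells and normalised to three housekeeping genes. Chemicals were applied for 48 h at up to 100 uM, with gain or loss fitted relative to 0.5% DMSO.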
# [4] = read-out: Cyclin Dependent Kinase Inhibitor 1A (CDKN1A), CDKN1A (gene 1026); assay: LTEA_HepaRG_CDKN1A: Life Technologies and Expression Analysis (LTEA) Assay for Cyclin Dependent Kinase Inhibitor 1A (CDKN1A) using HepaRG (AID 2283450); conditions: mRNA level, 48 h; actives raise or lower the signal
# Method in brief: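 HepaRG, 48 h dosing, 8-pt half-log series from 100 uM top, 0.5% DMSO vehicle, duplicates. Readout: TaqMan qRT-PCR of CDKN1A transcript, housekeeping-normalized (ACTB, GAPDH, POLR2A). Up/down curve fit relative to DMSO.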
# [5] = read-out: Cyclin D1 (CCND1), CCND1 (gene 595); assay: LTEA_HepaRG_CCND1: Life Technologies and Expression Analysis (LTEA) Assay for Cyclin D1 (CCND1) using HepaRG (AID 2283451); conditions: mRNA level, 48 h; actives raise or lower the signal
# Method in brief: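 qRT-PCR (Fluidigm 96.96 array) read-out of transcript level, housekeeping-normalized (ACTB/GAPDH/POLR2A). HepaRG cells, 48 h chemical exposure, 8-point half-log series from 100 uM, 0.5% DMSO vehicle; gain or loss relative to DMSO baseline.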
# [6] = read-out: catalase (CAT), CAT (gene 847); assay: LTEA_HepaRG_CAT: Life Technologies and Expression Analysis (LTEA) Assay for catalase (CAT) using HepaRG (AID 2283452); conditions: mRNA level, 48 h; actives raise or lower the signal
# Method in brief: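 Expression of CAT was quantified by TaqMan qRT-PCR with ACTB/GAPDH/POLR2A normalization after 48 h chemical exposure of HepaRG. Eight-point half-log series, top 100 uM, in 0.5% DMSO; gain or loss fitted against vehicle.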
# [7] = read-out: Cytochrome P450 (CYP1A1), CYP1A1 (gene 1543); assay: LTEA_HepaRG_CYP1A1: Life Technologies and Expression Analysis (LTEA) Assay for Cytochrome P450 (CYP1A1) using HepaRG (AID 2283454); conditions: mRNA level, 48 h; actives raise or lower the signal
# Method in brief: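 qRT-PCR read-out: CYP1A1 transcript normalized to three housekeeping genes, fitted bidirectionally against 0.5% DMSO vehicle baseline. Human HepaRG cells, 48 h chemical exposure, 8-point half-log series topping at 100 uM.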
# [8] = read-out: CFLAR gene, CFLAR (gene 8837); assay: LTEA_HepaRG_CFLAR: Life Technologies and Expression Analysis (LTEA) Assay for CFLAR gene using HepaRG (AID 2283455); conditions: mRNA level, 48 h; actives raise or lower the signal
# Method in brief: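 HepaRG, 48 h exposure, 8-pt conc-response (100 uM top, half-log), 0.5% DMSO vehicle, duplicates. CFLAR expression by qRT-PCR; ACTB/GAPDH/POLR2A normalization; gain or loss fit vs DMSO baseline.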
# [9] = read-out: Forkhead box O1 (FOXO1), FOXO1 (gene 2308); assay: LTEA_HepaRG_FOXO1: Life Technologies and Expression Analysis (LTEA) Assay for Forkhead box O1 (FOXO1) using HepaRG (AID 2283456); conditions: mRNA level, 48 h; actives raise or lower the signal
# Method in brief: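 Readout is FOXO1 transcript level by multiplexed qRT-PCR against three housekeeping genes, curve-fitted in both directions relative to 0.5% DMSO vehicle. Human HepaRG cultures received chemicals for 48 h, up to 100 uM in half-log steps.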
# [10] = read-out: growth arrest and DNA damage 45 (GADD45A), GADD45A (gene 1647); assay: LTEA_HepaRG_GADD45A: Life Technologies and Expression Analysis (LTEA) Assay for growth arrest and DNA damage 45 (GADD45A) using HepaRG (AID 2283458); conditions: mRNA level, 48 h; actives raise or lower the signal
# Method in brief: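 Cells plated and cultured 48 h, switched to serum-free induction medium, then dosed for 48 h (100 uM top, half-log dilutions, 0.5% DMSO). RNA was isolated and transcript measured by Fluidigm qRT-PCR.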
# [11] = read-out: Forkhead box O3 (FOXO3), FOXO3 (gene 2309); assay: LTEA_HepaRG_FOXO3: Life Technologies and Expression Analysis (LTEA) Assay for Forkhead box O3 (FOXO3) using HepaRG (AID 2283459); conditions: mRNA level, 48 h; actives raise or lower the signal
# Method in brief: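 HepaRG, 48 h post-dose; 8 conc., half-log from 100 uM, 0.5% DMSO, duplicates; serum-free induction medium. Readout: FOXO3 mRNA, TaqMan qRT-PCR, housekeeping-normalized. Bidirectional curve fit vs DMSO baseline.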
# [12] = read-out: ABC Transporter (ABCB1), ABCB1 (gene 5243); assay: LTEA_HepaRG_ABCB1: Life Technologies and Expression Analysis (LTEA) Assay for ABC Transporter (ABCB1) using HepaRG (AID 2283460); conditions: mRNA level, 48 h; actives raise or lower the signal
# Method in brief: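 Expression of ABCB1 was quantified by qRT-PCR against three housekeeping genes after human HepaRG cultures received test chemicals for 48 hours. Concentrations spanned eight half-log steps topping at 100 uM in 0.5% DMSO; gain or loss of signal was fitted relative to vehicle.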
# [13] = read-out: growth arrest and DNA damage 45 (GADD45B), GADD45B (gene 4616); assay: LTEA_HepaRG_GADD45B: Life Technologies and Expression Analysis (LTEA) Assay for growth arrest and DNA damage 45 (GADD45B) using HepaRG (AID 2283461); conditions: mRNA level, 48 h; actives raise or lower the signal
# Method in brief: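 qRT-PCR read-out (Fluidigm TaqMan, housekeeping-normalized) of mRNA change in human HepaRG cells after 48 h chemical exposure; 8-point curve, top 100 uM, half-log steps, 0.5% DMSO vehicle; gain or loss fitted relative to DMSO baseline.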
# [14] = read-out: ABC Transporter (ABCC3), ABCC3 (gene 8714); assay: LTEA_HepaRG_ABCC3: Life Technologies and Expression Analysis (LTEA) Assay for ABC Transporter (ABCC3) using HepaRG (AID 2283462); conditions: mRNA level, 48 h; actives raise or lower the signal
# Method in brief: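 qRT-PCR read-out of ABCC3 transcript, normalized to three housekeeping genes (ACTB, GAPDH, POLR2A), after 48 h chemical exposure of human HepaRG cells. Eight half-log concentrations, highest 100 uM, in 0.5% DMSO; gain or loss fitted relative to DMSO baseline.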
# [15] = CEETOX_H295R_ESTRADIOL: CeeTox H295R High-throughput Steroidogenesis Assay for Estradiol (AID 2283440); conditions: actives raise or lower the signal;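 further: estradiol secreted into medium quantified by LC-MS/MS after dansyl derivatisation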
# Method in brief: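 H295R, 48 h forskolin (10 uM) prestim → 48 h compound, 0.1% DMSO final. Estradiol in medium: MTBE extraction, dansyl chloride derivatization, LC-MS/MS. Fit bidirectional vs DMSO baseline; MTT viability in same wells.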
# [16] = CEETOX_H295R_ESTRONE: CeeTox H295R High-throughput Steroidogenesis Assay for Estrone (AID 2283441); conditions: actives raise or lower the signal;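 further: estrone secreted into medium measured by LC-MS/MS after dansyl derivatization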
# Method in brief: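 H295R cells prestimulated 48 h with 10 uM forskolin, then exposed 48 h to chemicals in 0.1% DMSO final; estrone in medium extracted with MTBE, dansyl-derivatized, quantified by HPLC-MS/MS; bidirectional fitting versus DMSO, viability by MTT.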
# [17] = CEETOX_H295R_TESTO: CeeTox H295R High-throughput Steroidogenesis Assay for Testosterone (TESTO) (AID 2283457); conditions: actives raise or lower the signal;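 on AC50: cells exposed to chemicals for 48 h before medium collection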
# Method in brief: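 Readout: testosterone quantified by HPLC-MS/MS (C18, ESI positive) after MTBE liquid-liquid extraction of culture medium. Cells were H295R, 48 h chemical exposure per OECD 456 with modifications. Gain or loss of signal fitted relative to DMSO.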
# [18] = read-out: Fatty acid synthase (Homo sapiens) (UniProt P49327); assay: LTEA_HepaRG_FASN: Life Technologies and Expression Analysis (LTEA) Assay for Fatty Acid Synthase (FASN) using HepaRG (AID 2283448); conditions: mRNA level, 48 h; actives raise or lower the signal
# Method in brief: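 FASN expression changes, up or down relative to 0.5% DMSO, were measured by qRT-PCR in human HepaRG cells after 48 h treatment with chemicals at eight concentrations (half-log steps from 100 uM).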
# [19] = read-out: flavin-containing dimethylaniline monooxygenases 3 (FMO3), FMO3 (gene 2328); assay: LTEA_HepaRG_FMO3: Life Technologies and Expression Analysis (LTEA) Assay for flavin-containing dimethylaniline monooxygenases 3 (FMO3) using HepaRG (AID 2283453); conditions: mRNA level, 48 h; actives raise or lower the signal;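 on AC50: differentiated human HepaRG liver cells in serum-free induction medium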
# Method in brief: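 Differentiated HepaRG cells in serum-free induction medium, exposed 48 h in duplicate to 8 half-log concentrations up to 100 uM in 0.5% DMSO. FMO3 mRNA by qRT-PCR, normalized to ACTB, GAPDH, POLR2A; bidirectional fit vs DMSO.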
# Fatty acid synthase (Homo sapiens), sequence (P49327 whole entry, looked up): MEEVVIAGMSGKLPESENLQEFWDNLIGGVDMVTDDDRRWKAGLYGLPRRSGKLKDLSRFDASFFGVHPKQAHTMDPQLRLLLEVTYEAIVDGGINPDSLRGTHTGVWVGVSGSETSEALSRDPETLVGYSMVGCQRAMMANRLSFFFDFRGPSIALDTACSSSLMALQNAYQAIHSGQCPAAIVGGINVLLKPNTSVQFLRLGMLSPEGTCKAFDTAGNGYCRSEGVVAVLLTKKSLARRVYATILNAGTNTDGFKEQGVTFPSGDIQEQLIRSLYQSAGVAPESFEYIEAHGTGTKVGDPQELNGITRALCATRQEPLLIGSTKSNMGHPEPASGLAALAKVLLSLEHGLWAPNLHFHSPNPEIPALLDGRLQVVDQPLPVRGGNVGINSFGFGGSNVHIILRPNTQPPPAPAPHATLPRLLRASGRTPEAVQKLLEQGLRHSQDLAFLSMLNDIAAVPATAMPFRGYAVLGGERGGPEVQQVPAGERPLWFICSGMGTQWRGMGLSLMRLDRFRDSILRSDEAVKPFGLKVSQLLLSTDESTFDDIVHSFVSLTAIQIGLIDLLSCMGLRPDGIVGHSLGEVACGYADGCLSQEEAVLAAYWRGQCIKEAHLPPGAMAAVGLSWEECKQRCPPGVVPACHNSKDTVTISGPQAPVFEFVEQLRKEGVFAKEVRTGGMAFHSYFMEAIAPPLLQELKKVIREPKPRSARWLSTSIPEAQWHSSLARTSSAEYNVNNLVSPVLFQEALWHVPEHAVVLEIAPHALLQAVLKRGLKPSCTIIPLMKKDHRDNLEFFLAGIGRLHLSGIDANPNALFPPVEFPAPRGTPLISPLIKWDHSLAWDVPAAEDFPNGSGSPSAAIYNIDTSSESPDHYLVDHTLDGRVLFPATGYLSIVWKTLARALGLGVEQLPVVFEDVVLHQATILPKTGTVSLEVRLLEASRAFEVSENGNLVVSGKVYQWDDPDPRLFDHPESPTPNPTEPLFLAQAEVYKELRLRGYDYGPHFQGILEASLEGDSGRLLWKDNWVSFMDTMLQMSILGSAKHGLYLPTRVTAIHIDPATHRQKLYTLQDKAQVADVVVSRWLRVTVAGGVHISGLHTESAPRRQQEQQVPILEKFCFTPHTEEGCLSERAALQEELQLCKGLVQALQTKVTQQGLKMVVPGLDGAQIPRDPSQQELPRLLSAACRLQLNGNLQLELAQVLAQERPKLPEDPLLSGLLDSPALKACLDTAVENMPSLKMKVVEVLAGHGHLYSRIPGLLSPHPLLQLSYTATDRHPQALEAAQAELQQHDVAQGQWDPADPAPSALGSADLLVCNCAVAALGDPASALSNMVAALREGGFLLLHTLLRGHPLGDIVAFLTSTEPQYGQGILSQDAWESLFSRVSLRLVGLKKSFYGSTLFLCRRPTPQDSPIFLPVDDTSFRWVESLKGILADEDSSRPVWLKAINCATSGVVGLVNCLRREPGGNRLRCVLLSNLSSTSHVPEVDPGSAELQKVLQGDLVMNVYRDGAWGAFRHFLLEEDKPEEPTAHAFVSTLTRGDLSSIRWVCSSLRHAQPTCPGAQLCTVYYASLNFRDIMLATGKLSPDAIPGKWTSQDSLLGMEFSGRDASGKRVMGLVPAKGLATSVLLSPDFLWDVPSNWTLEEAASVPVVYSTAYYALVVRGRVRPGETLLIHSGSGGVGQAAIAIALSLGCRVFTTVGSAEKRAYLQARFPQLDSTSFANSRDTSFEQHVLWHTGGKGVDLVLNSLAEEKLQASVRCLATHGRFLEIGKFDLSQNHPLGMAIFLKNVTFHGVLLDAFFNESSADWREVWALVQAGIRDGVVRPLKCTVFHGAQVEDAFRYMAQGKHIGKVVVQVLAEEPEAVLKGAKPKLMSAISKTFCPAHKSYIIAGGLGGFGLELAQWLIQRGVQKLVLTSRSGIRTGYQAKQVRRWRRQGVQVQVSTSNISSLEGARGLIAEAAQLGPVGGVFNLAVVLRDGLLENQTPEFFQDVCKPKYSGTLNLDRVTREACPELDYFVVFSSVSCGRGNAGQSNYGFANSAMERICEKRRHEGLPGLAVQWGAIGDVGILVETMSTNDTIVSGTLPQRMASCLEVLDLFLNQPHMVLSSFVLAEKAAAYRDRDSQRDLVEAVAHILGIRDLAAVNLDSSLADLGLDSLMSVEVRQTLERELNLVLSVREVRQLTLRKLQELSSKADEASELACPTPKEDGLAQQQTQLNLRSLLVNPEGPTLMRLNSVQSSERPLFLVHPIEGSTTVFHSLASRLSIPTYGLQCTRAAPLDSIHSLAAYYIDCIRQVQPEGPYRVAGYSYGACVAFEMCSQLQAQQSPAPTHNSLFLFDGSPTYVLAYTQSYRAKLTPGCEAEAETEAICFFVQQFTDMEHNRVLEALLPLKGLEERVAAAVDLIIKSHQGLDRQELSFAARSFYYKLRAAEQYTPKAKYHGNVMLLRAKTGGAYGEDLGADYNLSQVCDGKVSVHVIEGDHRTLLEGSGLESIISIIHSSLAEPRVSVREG
structure (smiles),measurement,setting,value
C#C[C@]1(O)CC[C@H]2[C@@H]3CCC4=CC(=O)CC[C@@H]4[C@H]3CC[C@@]21CC,outcome,[1],inactive
same,outcome,[2],inactive
same,outcome,[3],inactive
same,outcome,[4],inactive
same,outcome,[5],inactive
same,outcome,[6],inactive
same,outcome,[7],inactive
same,outcome,[8],inactive
same,outcome,[9],inactive
same,outcome,[10],inactive
same,outcome,[11],inactive
same,AC50,[12],0.156 µM (active)
same,outcome,[13],inactive
same,outcome,[14],inactive
CCCCOC(=O)[C@@H](C)Oc1ccc(Oc2ccc(C(F)(F)F)cn2)cc1,outcome,[1],inactive
same,outcome,[15],inactive
same,outcome,[16],inactive
same,outcome,[2],inactive
same,outcome,[3],inactive
same,outcome,[4],inactive
same,outcome,[5],inactive
same,outcome,[6],inactive
same,AC50,[7],50.2 µM (active)
same,outcome,[8],inactive
same,outcome,[9],inactive
same,outcome,[10],inactive
same,outcome,[11],inactive
same,outcome,[12],inactive
same,outcome,[13],inactive
same,outcome,[14],inactive
CC(C)(c1ccc(O)cc1)c1ccc(O)cc1,outcome,[15],inactive
same,outcome,[16],inactive
same,outcome,[2],inactive
same,outcome,[3],inactive
same,outcome,[4],inactive
same,outcome,[5],inactive
same,outcome,[6],inactive
same,AC50,[7],11.7 µM (active)
same,outcome,[7],inactive
same,outcome,[8],inactive
same,outcome,[9],inactive
same,AC50,[17],3.57 µM (active)
same,outcome,[17],inactive
same,outcome,[10],inactive
same,outcome,[11],inactive
same,AC50,[12],50 µM (active)
same,outcome,[12],inactive
same,outcome,[13],inactive
same,outcome,[14],inactive
CSC(=O)c1cccc2nnsc12,outcome,[1],inactive
same,outcome,[2],inactive
same,outcome,[3],inactive
same,outcome,[4],inactive
same,outcome,[5],inactive
same,outcome,[6],inactive
same,AC50,[7],50 µM (active)
same,outcome,[8],inactive
same,outcome,[9],inactive
same,outcome,[17],inactive
same,outcome,[10],inactive
same,outcome,[11],inactive
same,outcome,[12],inactive
same,outcome,[13],inactive
same,outcome,[14],inactive
CCOC(=O)COc1cc(-n2ncc(C(F)(F)F)c(C)c2=O)c(F)cc1Cl,outcome,[2],inactive
same,outcome,[18],inactive
same,outcome,[3],inactive
same,outcome,[4],inactive
same,outcome,[5],inactive
same,outcome,[6],inactive
same,outcome,[19],inactive
same,AC50,[7],50 µM (active)
same,outcome,[8],inactive
same,outcome,[9],inactive
same,outcome,[10],inactive
same,outcome,[11],inactive
same,outcome,[12],inactive
same,outcome,[13],inactive
same,outcome,[14],inactive
N[C@@H](Cc1cc(I)c(Oc2ccc(O)c(I)c2)c(I)c1)C(=O)O,outcome,[2],inactive
same,outcome,[18],inactive
same,outcome,[3],inactive
same,outcome,[4],inactive
same,outcome,[5],inactive
same,AC50,[6],7.94 µM (active)
same,AC50,[19],40 µM (active)
same,AC50,[7],0.0392 µM (active)
same,outcome,[8],inactive
same,outcome,[9],inactive
same,outcome,[10],inactive
same,outcome,[11],inactive
same,AC50,[12],73.3 µM (active)
same,AC50,[13],7.94 µM (active)
same,outcome,[14],inactive
